SMN2 splice enh: enhancers of SMN2 splice variant expression; 210,000 tested, 2.8% active; HEK293 SMN2-luciferase splicing reporter, luminescence, 30-36 h; AID 1458; Potency, µM (titrated, usually from 46.1 µM), inactives show at the top dose activity change, positive = activation, actives largely listed as activators; also: % of control where 0% means no effect; nearly all actives have a fitted effect of over 55% in size
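qHTS luciferase splicing reporter: luminescence rises when SMN2 exon 7 is included in transfected HEK293 cells. Compound exposure lasted 30-36 h at 37C, with 4.5 mM final sodium butyrate as control, followed by a ONE-Glo read.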
FLuc counter: firefly luciferase modulation, counter-screen for miR-21 project; P08659; purified FLuc, Km substrates, luminescence inhibition; Potency, µM (top dose mostly 57.5 µM), for the others: top-dose activity change, negative = inhibition, hits mostly inhibitors; 360,000 tested, 6.9% active;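 also: plate controls were vehicle for no effect and reference inhibitor for full effect; nearly all actives have a fitted effect of over 55% in size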
Target sequence (P08659 whole entry, looked up): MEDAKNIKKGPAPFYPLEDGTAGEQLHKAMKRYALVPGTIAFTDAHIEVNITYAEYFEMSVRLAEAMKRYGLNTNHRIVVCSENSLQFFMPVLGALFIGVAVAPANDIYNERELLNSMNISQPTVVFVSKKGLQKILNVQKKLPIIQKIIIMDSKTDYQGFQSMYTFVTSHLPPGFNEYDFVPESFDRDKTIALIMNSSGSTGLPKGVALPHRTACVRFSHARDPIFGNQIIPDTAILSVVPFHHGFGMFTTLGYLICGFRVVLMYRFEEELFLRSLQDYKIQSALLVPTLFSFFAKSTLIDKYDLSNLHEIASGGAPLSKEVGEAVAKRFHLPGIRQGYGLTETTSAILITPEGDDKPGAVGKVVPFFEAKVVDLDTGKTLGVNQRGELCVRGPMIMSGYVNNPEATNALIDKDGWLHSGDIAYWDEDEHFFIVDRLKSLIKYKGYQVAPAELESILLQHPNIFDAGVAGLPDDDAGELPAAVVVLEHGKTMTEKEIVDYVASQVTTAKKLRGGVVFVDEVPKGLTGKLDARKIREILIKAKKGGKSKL
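Purified P. pyralis luciferase, 10 nM final, with Km-level 10 uM D-luciferin and 10 uM ATP in 50 mM Tris acetate pH 7.5, 10 mM Mg acetate, 0.01% Tween-20, 0.05% BSA; 6-point qHTS titration about 60 µM downward; luminescence read.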
Luc counter: counter-screen: inhibitors of Kinase-Glo firefly luciferase; Kinase-Glo luciferase, ATP luminescence, 8 min; Potency, µM (doses to about 38.3 µM), for the others: at the top dose activity change, negative = inhibition, most hits filed as inhibitors; 200,000 tested, 0.28% active; also: % is scaled to controls: 0 for no effect and ±100 for the full control effect; nearly all actives have a fitted effect of over 60% in size
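Inhibition of Kinase-Glo luciferase light generation was assessed at 10 uM ATP in pH 7.2 imidazole buffer, with luminescence measured after eight minutes at ambient temperature.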
ELG1 genotox: inducers of genotoxicity in HEK293T ELG1-luciferase cells | HEK293T ELG1-luciferase reporter, luminescence, 16 h | AID 504466 | Potency, µM (top dose mostly 46 µM), without a hit: at the highest dose activity change, positive = activation, usual class: activators | 330,000 tested, 1.3% active; also: % of control where 0% means no effect; nearly all actives have a fitted effect of over 60% in size
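After overnight (16 hr) compound treatment at 37 °C, ELG1-luciferase HEK293T cells were lysed with ONE-Glo; luminescence quantified 30 min later at room temperature.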
NPC1 promoter act: NPC1 promoter activation | Huh7 NPC1 promoter luciferase reporter, 24 h | Potency, µM (titrated, usually from 9.22 µM), inactives show at the highest dose activation, hits mostly activators | 320,000 tested, 2.4% active | AID 485313; also: % of control where 0% means no effect; nearly all actives have a fitted effect of over 60% in size
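Luciferase expression driven by the NPC1 promoter was measured in stably transfected Huh7 cells after a 24 h compound incubation, using a luciferase reagent and a luminescence read.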
Rab9 promoter act: Rab9 promoter activation; Huh7 Rab9 promoter-luciferase reporter, luminescence, 24 h; Potency, µM (doses to about 9.22 µM), for inactives: top-dose activation, negative = inhibition, usual class: activators; 320,000 tested, 2.8% active; also: % of control where 0% means no effect; nearly all actives have a fitted effect of over 60% in size
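Quantitative HTS format; Huh7 Rab9-luciferase reporter cells (1500/well) receive compound 2 h post-plating, incubate 24 h at 37 °C, then get luciferase reagent for 10 min before luminescence reading.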
* = called active by the depositor; u = inconclusive; x = not tested or not shown; [ ] = another dose, or the depositor's remark. Sampled rows, rich in hits. Any-hit rate of the full collection: about 7.5%. Calls follow the shape of the dose curve; as a rule, active = well fitted curve in the direction sought with a large enough effect; inconclusive = small, poorly fitted or top-dose-only effect, or another doubt; inactive = no such curve, though single readings can be large; an effect the other way counts as inactive or inconclusive. Potency is read from the fitted curve at half-maximal effect.

SMILES | SMN2 splice enh | FLuc counter | Luc counter | ELG1 genotox | NPC1 promoter act | Rab9 promoter act
CCOC(=O)Cn1nc(NC(=O)c2cc(OC)cc(OC)c2)cc1C | x | -11% | x | 4% | 8% | 4%
CN1CCC(N2CCN(c3cccc(C(F)(F)F)c3)CC2)CC1 | 4% | 4% | 2% | -9% | -4% | -1%
Cc1ccc(C2CCN(C(=S)NC(C)C)C2)cc1 (stereo unspecified) | x | -9% | x | 0% | 1% | 1%
O=C(NC(=S)Nc1cccc(S(=O)(=O)NC2=NCCC2)c1)c1cc(-c2ccco2)nc2ccccc12 | x | 19µM* | x | 9% | -24% | -27%
O=C(Nc1cccc(-c2nc3ccccc3o2)c1)c1cc([N+](=O)[O-])ccc1N1CCOCC1 | 6% | u | x | x | x | x
O=S(=O)(Nc1ccccc1)c1ccc(-c2csnn2)cc1 | x | -2% | x | -5% | -4% | 1%
O=C1c2ccccc2C(=O)N1c1cccc(-c2csc(Nc3ccc4c(c3)OCO4)n2)c1 | u | 2.1µM* | 3% | 16% | 18% | 29%
COc1ccc(C(=O)Oc2ccc(C(c3c(C)[nH][nH]c3=O)c3c(C)[nH][nH]c3=O)cc2)cc1 | 20% | 17µM* | x | x | x | x
CCC(=O)N(C)/C=C1\Sc2ccccc2C1=O | 4% | 11µM* | -13% | 4% | -6% | 9%
O=C(c1cnc(N2CCCCC2)c2ccccc12)N1CCN(c2cccc(Cl)c2)CC1 | x | -4% | x | x | x | x
COc1ccccc1NC(=O)CSc1nnc(NC(=O)C2CC2)s1 | x | u | x | 3% | -2% | 2%
COc1cccc(CNC(=O)Cc2ccc(NC(=O)C3=C(C)OCCS3)cc2)c1 | x | 1.9µM* | x | u | u | 3.2µM*
Cc1nn(C)c(C)c1CNC(=O)Nc1ccc(Cl)cc1 | 27% | u | 2% | u | u | 3.2µM*
COc1ccc(/C=N/NC2=NCCCCC2)cc1 | -3% | u | -1% | u | 2% | u
Fc1ccccc1Cc1cn2cc(-c3ccc(Cl)cc3)nc2s1 | u | 0.3µM* | x | x | x | x
CC(C)c1ccc(/C=N/Nc2ccc(C(=O)O)cc2)cc1 | -71% | 0.19µM* | 0% | u | -23% | -23%
CCn1c(C)nc2cc(C(=O)N/N=C(\C)c3ccccc3O)ccc21 | u | 13µM* | 7% | 5% | u | u
Cc1ccc(N2CC(C)Cn3c2nc2c3c(=O)n(CC(=O)O)c(=O)n2C)cc1 (stereo unspecified) | 2% | -8% | x | x | x | x
CCN(CC)CCCNC(=O)CSc1nc(-c2ccc(OC)cc2)cc(C(F)(F)F)n1 | x | -5% | x | x | x | x
CCn1ccc(C(=O)Nc2ccc(N(C)C(C)=O)cc2)n1 | 18% | u | -15% | u | 22% | u
COc1ccc(NC(=O)C2CCCN(S(=O)(=O)c3ccc4c(c3)CCCC(=O)N4)C2)cc1OC (stereo unspecified) | x | -6% | x | x | x | x
CCS(=O)(=O)c1ccc(O)c(NC(=O)COc2ccc(Br)cc2)c1 | 1% | 24µM* | 4% | -1% | 0% | -4%
C#Cc1cccc(NC(=O)c2ccc3c(c2)C(=O)N(Cc2cccnc2)C3=O)c1 | x | 13µM* | x | 1% | 3% | -5%
O=C(O)Cc1ccc(NC(=O)c2ccc(NC(=O)c3ccco3)cc2)cc1 | -20% | u | 4% | 6% | -1% | 0%
CN(C)c1ccc(/C=C/C(=O)c2ccccc2O)cc1 | x | 0.6µM* | -15% | u | 3.5µM* | u
SMILES | SMN2 splice enh | FLuc counter | Luc counter | ELG1 genotox | NPC1 promoter act | Rab9 promoter act
Cc1ccc([N+](=O)[O-])cc1N=Nc1c(C)[nH]n(C(N)=S)c1=O | x | -1% | x | -2% | -1% | -6%
CCOCC(=O)Nc1cccc(Br)c1 | 6% | -39% | 2% | 3% | 0% | 1%
COCCn1c(C)cc(C(=O)COC(=O)c2ccc(Br)o2)c1C | 26% | 1.9µM* | -10% | 4.1µM* | 3.2µM* | u
O=C(Nc1ccc(S(=O)(=O)Nc2ncccn2)cc1)c1nn(Cc2ccccc2)c(=O)c2ccccc12 | x | -1% | x | -1% | 0% | 0%
Cc1ccc(CSc2nc3ccncc3n2Cc2nc(-c3ccccc3C)oc2C)cc1 | u | 4.8µM* | x | x | x | x
CCOc1ccc2cc(C#N)c(SCC(=O)N3CCOCC3)nc2c1 | 36% | u | 19% | 2.6µM* | 4µM* | 4µM*
O=C(CN1C(=O)COc2ccccc21)NCCCN1CCOCC1 | x | 4% | x | 1% | 0% | 1%
CCOC(=O)/C(=N\Nc1ccccc1)S(=O)(=O)c1ccccc1 | -6% | -8% | -4% | 1% | 8% | 9%
CCOC(=O)c1ccc(OCC(=O)c2ccc(O)cc2O)cc1 | -2% | 6.7µM* | -11% | u | 21% | 22%
CCOC(=O)C1CCN(C(=O)c2ccc(N3CCCC3=O)cc2)CC1 | x | 3% | x | 3% | -5% | 1%
Nc1ccc(-c2cn3cccnc3n2)cc1 | 31% | u | 1% | 13% | 24% | u
COc1cc(SC)ccc1C(=O)Nc1ccc2ncccc2c1 | x | 0.76µM* | x | u | 1.3µM* | 0.45µM*
CC(/C=N/Nc1nc(C)cc(C)n1)=C\c1ccc(C(C)C)cc1 | -6% | 19µM* | -4% | 2% | -4% | 8%
N/C(=N\OC(=O)COc1ccc2ccccc2c1Br)c1cccnc1 | -2% | 19µM* | 2% | 11% | 1% | -2%
Cc1ccnc(NS(=O)(=O)c2ccc(NC(=O)c3cc(=O)c4ccccc4o3)cc2)n1 | x | -2% | x | 4% | -3% | 6%
CC(=O)c1cccc(NC(=O)C(=O)c2cn(CC(=O)N3CCCCC3)c3ccccc23)c1 | -8% | 8.5µM* | 2% | -4% | 7% | 20%
O=C(O)c1cc(-c2cccc([N+](=O)[O-])c2)nc2ccccc12 | x | 19µM* | x | 2% | 1% | -3%
Cc1nc(SCC(=O)N(C)C2CCS(=O)(=O)C2)c2ccccc2n1 (stereo unspecified) | x | x | x | -4% | x | x
COc1ccc(C=C2C(=O)c3ccccc3C2=O)cc1O | 20% | 3.4µM* | 7.9µM* | -2% | 0% | -2%
Cc1cccc2nc(CSCc3ccco3)cn12 | 11µM* | 7.6µM* | 5% | u | 1.1µM* | 2.2µM*
Clc1ccc(COn2nnc3ccccc32)c(Cl)c1 | u | 3.8µM* | -1% | x | x | x
CS(=O)(=O)N1CCN(C(=O)c2cc(-c3cccnc3)nc3ccc(Br)cc23)CC1 | -9% | -13% | 1% | -5% | -2% | 1%
CCc1ccc(NC(=O)COCc2cc(-c3ccc(F)cc3)on2)cc1 | 12% | -4% | x | x | x | x
CC(C)OC(=O)c1ccc2nc3ccccc3nc2c1 | x | 1.7µM* | x | u | 2.8µM* | 0.71µM*
COc1nc(N)nc(N2CCOCC2)n1 | -27% | 4% | 1% | 3% | -2% | -5%
Oc1ccc(-c2nc(-c3ccc(O)c(O)c3)cs2)cc1 | 20µM* | 15µM* | -8% | u | -4% | 5%
